# Compound activity as filed in PubChem.
# NLRP3 yeast inh = NALP3 inhibition in yeast. inhibition, % at 10 µM. AID 2825. Yeast reconstituted NLRP3/ASC/caspase-1, beta-gal luminescence, 24 h. 330,000 compounds, 0.39% hits;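 active = inhibition of 50% or more; inactive = inhibition below 50%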;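 also: plate controls were induced DMSO wells for no effect and uninduced yeast grown without galactose for full effect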
# SKKanGAS inh = blocks kanamycin growth of S. pyogenes SKKanGAS strain; BacTiter-Glo, 6 h; inhibition, % at 7.5 µM; 300,000 compounds, 1.3% hits;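 active = mean replicate score, as percent of positive control median, at least 50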;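 also: strain carries kanamycin resistance gene driven by streptokinase promoter and grows in 40 µg/ml kanamycin; loss of luminescence reflects streptokinase promoter inhibition or plain growth inhibition; 0% = median of DMSO wells and 100% = positive control at its reference dose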
# TIM10 inh = growth inhibitors of TIM10 yeast strain. S. cerevisiae TIM10 strain growth, BacTiter-Glo luminescence, 24 h. 330,000 compounds, 1.4% hits. inhibition, % at 10 µM. AID 463195;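 active = inhibition of 40% or more at the single tested concentration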;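 also: wild-type TIM10 isogenic control strain grown at permissive 25 °C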
# tim23-1 inh = tim23-1 yeast growth inhibition | S. cerevisiae tim23-1 growth, BacTiter-Glo luminescence, 24 h | inhibition, % at 20 µM | 330,000 compounds, 1.3% hits | AID 463212;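 active = growth inhibition of the mutant yeast at or above 50%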;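 also: temperature-sensitive mutant grown at 25 °C; plate controls were DMSO-treated mutant yeast for no effect and medium wells lacking yeast for full effect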
# tim10-1 inh = tim10-1 yeast growth inhibition; S. cerevisiae tim10-1 ts strain growth, BacTiter-Glo, 24 h; 330,000 compounds, 2.2% hits; inhibition, % at 20 µM; AID 463190;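 active = inhibition of at least 40%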;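 also: mutant grown at 25 °C; 0% = DMSO wells with yeast and 100% = wells holding no yeast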
# PfHsp90 yeast 2 = inhibits growth of yeast expressing Plasmodium falciparum Hsp90; S. cerevisiae expressing PfHsp90, BacTiter-Glo ATP, 48 h; yeast lacking PDR1 and PDR3 efflux regulators; inhibition, % at 9.4 µM; 310,000 compounds, 0.32% hits;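 active = every replicate shows inhibition above about 80%, whatever the replicate mean, limit read from the data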;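 also: 0% = DMSO neutral controls and 100% = 20 µM radicicol positive controls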
# tim10-1 conf = confirmation of tim10-1 mutant yeast growth inhibitors; 7,400 compounds, 56% hits; S. cerevisiae tim10-1 ts strain growth, BacTiter-Glo, 24 h; shares compounds with tim10-1 inh; inhibition, % at 20 µM;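 active = inhibition of yeast growth at or above a set limit in either of two repeat tests at 20 µM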;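 also: tim10-1 mutant grown at permissive 25 °C to find synthetic lethal compounds; 0% = DMSO yeast wells and 100% = medium wells without yeast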
# Starred values were filed as active, the others as inactive; ? = inconclusive; · = no result given. Hits are enriched below; roughly 4.6% of the tested compounds scored in any of these assays.
SMILES,NLRP3 yeast inh,SKKanGAS inh,TIM10 inh,tim23-1 inh,tim10-1 inh,PfHsp90 yeast 2,tim10-1 conf
Cc1cc(C)nc(N2CCCC(C(=O)Nc3cccc(Cl)c3)C2)n1 (configuration not stated),14.7,5.7,5.8,0.7,3.1,-4.8,·
Cc1sc2nc(-c3ccco3)oc(=O)c2c1C,14.0,-0.6,21.4,36.0,41.6*,14.1,29.3
COC(=O)c1ccc2nc(NC(=O)C(C)(C)C)sc2c1,21.3,-0.1,35.2,46.4,42.2*,37.7,35.0*
O=C(c1cc(COc2cccc(C(F)(F)F)c2)on1)N1C[C@@H]2CCC[C@H]1C2,10.8,3.1,34.2,36.9,45.0*,2.1,34.3*
C/C(=N\NC(=O)c1c(Cl)c(C)nn1C)c1cccc(NC(=O)COc2ccccc2)c1,-7.9,12.3,17.2,23.4,24.2,-6.7,·
S=C(Nc1ccccc1)Nc1nc2ccccc2n1CCOc1ccccc1,18.3,41.8,11.2,11.4,37.9,-100.8,·
Cc1cccc(OCCNc2cc(N3CCN(C)CC3)ccc2[N+](=O)[O-])c1,42.1,-1.9,20.1,23.9,28.9,35.3,·
CCCC(=O)Nn1cnc2c(c1=O)C1(CCCC1)Cc1ccccc1-2,14.4,1.8,25.0,35.2,45.3*,-30.0,36.4*
CCOC(=O)c1c(N)sc2c(OC)c(Br)ccc12,34.4,3.5,32.0,39.0,58.3*,13.5,45.4*
COc1ccc(CNC(=O)Cc2cn(C)c3ccccc23)c(OC)c1,5.9,-4.4,-12.2,22.0,10.1,2.3,·
CCN(CC)CCCNC(=S)N1CCN(c2nc3ccccc3n2CC)CC1,10.7,-2.3,-3.5,8.6,-4.9,9.5,·
COc1ccc(C(=O)/C=C/c2ccccc2)c(O)c1,19.7,-0.9,39.8,34.0,48.8*,23.4,47.0*
c1cnn(Cc2cnc(N3CCOCC3)s2)c1,3.9,16.1,-5.9,-3.0,-1.3,-4.3,·
C[C@@H]1CC=C[C@H]2[C@H]1C(=O)N(Cc1ccccc1)[C@H]2c1ccc(-c2ccoc2)cc1F,10.2,29.5,30.2,49.8,41.2*,12.7,36.0*
Oc1ccc(/C=N/NC(=S)Nc2cccnc2)cc1,12.5,-0.2,-6.7,2.2,13.2,12.4,·
COc1ccc(OC)c2sc(N3CCCCC3)nc12,23.5,-7.2,21.4,26.3,43.0*,·,24.6
Cc1ccc(S(=O)(=O)CCC(=O)Oc2ccc3c(C)cc(=O)oc3c2)cc1,5.8,36.2,14.8,16.5,13.2,-111.9,·
CCOc1cc(C2C(C#N)=C(N)OC(C)=C2C(C)=O)c(Br)c(Br)c1OC(C)C (configuration not stated),20.5,2.5,4.8,45.0,45.5*,·,26.6
Cc1[nH]nc(N)c1N=Nc1ccc(Br)cc1,19.4,16.0,29.5,-263.8,14.2,·,·
CC(=O)OCC1=C(C(=O)O)N2C(=O)C(NC(=O)COc3ccc(F)cc3)C2SC1 (configuration not stated),3.6,·,6.4,-1.9,-12.7,5.6,·
COc1ccccc1/C=C/C(=O)NC(=S)N(C)C1CCCCC1,9.1,-6.7,10.3,25.5,0.4,-9.9,·
CC1=NN(C(=O)c2ccc(Cn3nc(C)c(Br)c3C)cc2)C(O)(C(F)(F)F)C1 (configuration not stated),6.6,0.2,26.6,33.5,41.1*,5.3,21.9
Cc1ccc(NC(=S)N(CCN2CCOCC2)Cc2ccccc2F)cc1Cl,-2.6,-3.6,35.1,6.0,36.6,0.0,·
CCC(C(=O)Nc1nc(C)c(C(=O)OC)s1)c1ccccc1 (configuration not stated),14.1,-2.4,20.1,35.1,42.9*,·,35.6*
O=[N+]([O-])c1cc(/C=N/O)ccc1SCc1ccccc1Cl,14.4,18.5,35.3,16.1,46.6*,·,22.2
O=C(Nc1nc(-c2ccccn2)cs1)C12CC3CC(CC(O)(C3)C1)C2,11.7,?,-18.2,-5.5,-7.6,-42.6,·
CCOc1ccc(N(CC(=O)NC2CCCCC2)C(=O)CCC(=O)Nc2cc(C)ccn2)cc1,6.2,9.2,2.0,-8.8,-13.2,-74.1,·
CCOC(=O)c1c(-c2ccc(C)o2)csc1NC(=S)NC(=O)N(C)C,-6.3,-9.2,37.3,41.1,55.4*,-25.2,45.5*
